# Data as given in PubChem BioAssay AID651789 (National Center for Advancing Translational Sciences (NCATS), 2012).
# Inconclusive results are not listed. A call without a number means that no potency is given here. Calls of active or inactive are those of the source. The call rests on the fitted dose curve; in most records, active means well fitted inhibition curve with a large enough effect; inconclusive means small, poorly fitted or top-dose-only effect; inactive means no such curve, though single readings can be large or run the other way.
# Experiment: Acumen qHTS Assay for Inhibitors of the mTORC1 Signaling Pathway in WT MEF Cells: Hit Validation; further: nearly all actives have a fitted effect of over 60% in size
# How it was run: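 Read-out is immunofluorescent phospho-rpS6 (Ser235/236) normalised to PI-stained cell number, reported as % active cells using a 7.5 nM rapamycin threshold. Cells: WT or Tsc2-/-, p53-/- MEFs, compound-exposed 24 h at 37C; PI count also tracks viability.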
# Potency means the concentration at half of the fitted maximal effect.
row,Compound,Potency
1,Cc1ccccc1C(=O)N1CCN(CCc2ccccn2)CC1,inactive
2,CCOC(=O)c1ccc(N2C(=O)c3n[nH]c(-c4ccco4)c3C2c2ccc(OCC)cc2)cc1 (stereo not given),inactive
3,O=C(NCC(c1cccs1)S(=O)(=O)c1cccs1)c1ccccc1 (stereo not given),inactive
4,Cc1ccc(S(=O)(=O)c2nc(-c3ccco3)oc2SC(C)c2ccccc2)cc1 (stereo not given),inactive
5,Cc1nn(CCCC(=O)NCc2cccc(Cl)c2)c(=O)c2c1sc1ccccc12,inactive
6,COc1ccc(N2CCN(C(=O)C(C)n3nc(C)c4sc5ccccc5c4c3=O)CC2)cc1 (stereo not given),inactive
7,CCCCS(=O)(=O)c1oc(-c2ccc(F)cc2)nc1S(=O)(=O)c1ccccc1,0.656 µM (active)
8,COc1cc(NC(=O)c2cccc3c2C(=O)N(C2CCCCC2)C3)cc(OC)c1OC,inactive
9,COc1ccc(OCC(O)Cn2c(=N)n(CCN3CCCCC3)c3ccccc32)cc1 (stereo not given),inactive
10,COc1ccc(S(=O)(=O)N(CCc2ccccc2)CC(=O)Nc2cccc(OC)c2)cc1,inactive
11,CCN1CCN(C(=O)Cn2ncc3c4ccccc4n(Cc4c(C)cc(C)cc4C)c3c2=O)CC1,5.21 µM (active)
12,CCc1ccc(S(=O)(=O)c2c(C(=O)c3ccc(C)c(C)c3)cnc3ccccc23)cc1,inactive
13,Cc1ccc(CNS(=O)(=O)c2cc(C(=O)Nc3cccc(C(F)(F)F)c3)ccc2F)cc1,inactive
14,CCc1ccccc1NC(=O)CSc1nc2c(oc3ccccc32)c(=O)n1-c1ccccc1F,inactive
15,Oc1ccc(NCc2ccccc2OCc2ccc(Cl)cc2)cc1,inactive
16,COc1ccc(CCNC(=O)CCCn2nc(C)c3sc4ccccc4c3c2=O)cc1OC,inactive
17,Cc1ccc(NC(=O)CSc2nc(=O)cc(N)n2CCc2ccccc2)cc1,inactive
18,CCN(CC)CCn1c(=N)n(CC(O)COc2ccccc2C)c2ccccc21 (stereo not given),11.7 µM (active)
19,CC(=O)Nc1cccc(NC(=O)C(=O)NCCc2sc(-c3ccccc3)nc2C)c1,7.36 µM (active)
20,O=C(NCC1CCN(Cc2cccc(Cl)c2)CC1)Nc1ccc(F)c(Cl)c1,inactive

row,Compound,Potency
1,CCCC1=Nc2cc(C(=O)NCc3ccccc3)ccc2Sc2ccccc21,2.61 µM (active)
2,CC(C)(C)C1CCc2c(sc(NC(=O)C3c4ccccc4Oc4ccccc43)c2C(N)=O)C1 (stereo not given),inactive
3,Cc1ccc(C)c(N2CCN(CCCNC(=O)c3nnc(Cc4ccc(F)cc4Cl)o3)CC2)c1,inactive
4,CCN(CC)CCn1c(=N)n(CCOc2ccccc2Cl)c2ccccc21,9.27 µM (active)
5,Cc1ccc(-c2noc(CCC(=O)N(C)c3ccccc3F)n2)cc1,inactive
6,COc1cccc(-c2nc(SCC(=O)NCC3CCCO3)c(-c3ccc(F)cc3)[nH]2)c1 (stereo not given),inactive
7,CCOC(=O)c1c(NC(=O)COc2ccc(OC)cc2)sc(C(=O)N(CC)CC)c1C,inactive
8,CCOc1ccccc1NC(=O)CSc1cc(=O)n(CC)c2ccccc12,inactive
9,O=C(Nc1ccc(Cl)cc1)C1CCC(CNS(=O)(=O)c2ccc(Br)s2)CC1 (stereo not given),inactive
10,COc1cccc(-n2c(-c3ccco3)nc3c(cnn3-c3ccc(C)cc3)c2=O)c1,inactive
11,O=S(=O)(NCc1nc2cccnc2n1Cc1ccccc1Cl)c1ccc(F)c(Cl)c1,inactive
12,CCCCCn1c(=N)n(CC(O)COc2cccc(C)c2)c2ccccc21 (stereo not given),4.14 µM (active)
13,Cc1cccc(N2CCN(c3ncnc4c3nc3n4CCCCC3)CC2C)c1 (stereo not given),11.7 µM (active)
14,Cc1nc2ccc(S(=O)(=O)CCC(=O)Nc3ccc(Cl)cc3)cc2s1,inactive
15,COc1cc(C)ccc1OCCn1c(-c2ccc(Cl)cc2)nc2ccccc2c1=O,inactive
16,Cc1ccc(C)c(NC(=O)Nc2cc3c(cc2N2CCCCC2)n(C)c(=O)n3C)c1,inactive
17,COc1ccc(N(C)C(=O)c2cc(S(=O)(=O)N3CCc4ccccc43)cn2C)c(OC)c1,inactive
18,Cc1ccc([C@H]2Nc3ccc(S(=O)(=O)Nc4cccc(Cl)c4C)cc3[C@H]3C=CC[C@H]32)cc1,inactive
19,C=CCNC1=C2C[C@@H](C)C[C@H](OC)[C@H](O)[C@@H](C)/C=C(\C)[C@H](OC(N)=O)[C@@H](OC)/C=C\C=C(/C)C(=O)NC(=CC1=O)C2=O,0.515 µM (active)
20,C#CC(C)(CC)NC(=O)Cn1nnc(-c2ccc(OCc3c(F)cccc3Cl)cc2)n1 (stereo not given),inactive
